Laboratory results published in publication PMC7862700, “An all-to-all approach to the identification of sequence-specific readers for epigenetic DNA modifications on cytosine”.

Experiments:
Experiment in all cases: DAPPL (digital affinity profiling via proximity ligation, sequencing); 10 mM Tris-HCl pH 7.5, 50 mM NaCl, 1 mM DTT, 4% glycerol, room temperature, 30 min; GST-TFs on glutathione beads, 16-mer random dsDNA library, 0.1% formaldehyde crosslink after washing; high values mean tight binding
Settings in all cases: protein: recombinant; tags: N-terminal GST; dsDNA, one strand shown
[1] = target: T1, ERF (Homo sapiens, UniProt P50548 1-548)
T1 sequence: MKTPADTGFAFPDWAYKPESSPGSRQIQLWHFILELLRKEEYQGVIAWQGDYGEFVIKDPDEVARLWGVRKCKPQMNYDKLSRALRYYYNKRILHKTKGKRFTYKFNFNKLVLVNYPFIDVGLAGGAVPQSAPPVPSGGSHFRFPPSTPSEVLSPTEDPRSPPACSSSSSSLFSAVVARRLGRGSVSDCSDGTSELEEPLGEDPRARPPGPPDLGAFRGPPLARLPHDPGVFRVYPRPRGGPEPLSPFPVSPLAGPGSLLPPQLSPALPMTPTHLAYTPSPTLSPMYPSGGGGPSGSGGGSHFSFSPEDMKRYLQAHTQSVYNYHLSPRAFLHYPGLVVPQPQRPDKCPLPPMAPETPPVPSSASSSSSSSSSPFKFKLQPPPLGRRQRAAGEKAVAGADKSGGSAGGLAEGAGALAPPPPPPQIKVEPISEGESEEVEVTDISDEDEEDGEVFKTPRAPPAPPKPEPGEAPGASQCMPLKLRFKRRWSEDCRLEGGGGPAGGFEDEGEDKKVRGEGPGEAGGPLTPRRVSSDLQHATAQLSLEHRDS
Method in brief: (§1)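 GST fusions of human transcription factors were expressed in yeast and captured with glutathione beads. Once given DNA barcodes and pooled alongside a tag-only sample, they were incubated for 30 min at room temperature with 200 nmole of a random double-stranded 16-mer DNA library in Tris/NaCl/DTT/glycerol buffer, then washed, crosslinked (0.1% formaldehyde), proximity-ligated, PCR-amplified and sequenced on an Illumina NextSeq500. The binding signal of each hexamer is its read frequency for a factor divided by its frequency for the tag-only sample.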

[2] = target: T2, ETV3L (Homo sapiens, UniProt Q6ZN32 1-361)
T2 sequence: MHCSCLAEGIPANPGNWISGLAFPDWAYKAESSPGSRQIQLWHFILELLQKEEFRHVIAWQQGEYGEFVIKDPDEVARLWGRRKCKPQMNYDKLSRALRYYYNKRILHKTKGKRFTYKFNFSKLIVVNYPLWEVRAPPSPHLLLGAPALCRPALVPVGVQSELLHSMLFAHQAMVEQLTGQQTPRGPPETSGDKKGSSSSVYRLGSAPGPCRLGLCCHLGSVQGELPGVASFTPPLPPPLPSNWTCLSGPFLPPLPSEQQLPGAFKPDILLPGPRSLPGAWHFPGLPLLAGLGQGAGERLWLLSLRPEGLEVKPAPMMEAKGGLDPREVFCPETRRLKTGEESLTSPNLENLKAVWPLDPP
Method in brief: as §1

[3] = target: T3, ETS2 (Homo sapiens, UniProt P15036 1-469)
T3 sequence: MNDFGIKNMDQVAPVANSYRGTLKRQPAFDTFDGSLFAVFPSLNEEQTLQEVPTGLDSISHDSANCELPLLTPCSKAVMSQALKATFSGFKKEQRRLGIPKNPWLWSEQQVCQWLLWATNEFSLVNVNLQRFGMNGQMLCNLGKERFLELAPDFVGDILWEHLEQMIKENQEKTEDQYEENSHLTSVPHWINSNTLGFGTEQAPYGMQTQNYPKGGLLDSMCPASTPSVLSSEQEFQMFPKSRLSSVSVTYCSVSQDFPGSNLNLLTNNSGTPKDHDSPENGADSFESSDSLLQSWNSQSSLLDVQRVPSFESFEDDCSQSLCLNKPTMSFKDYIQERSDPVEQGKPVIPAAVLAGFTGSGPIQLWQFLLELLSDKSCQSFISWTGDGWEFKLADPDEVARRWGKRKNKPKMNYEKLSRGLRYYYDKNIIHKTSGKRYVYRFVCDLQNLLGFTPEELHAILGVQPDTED
Method in brief: as §1

[4] = target: T4, SPDEF (Homo sapiens, UniProt O95238 1-335)
T4 sequence: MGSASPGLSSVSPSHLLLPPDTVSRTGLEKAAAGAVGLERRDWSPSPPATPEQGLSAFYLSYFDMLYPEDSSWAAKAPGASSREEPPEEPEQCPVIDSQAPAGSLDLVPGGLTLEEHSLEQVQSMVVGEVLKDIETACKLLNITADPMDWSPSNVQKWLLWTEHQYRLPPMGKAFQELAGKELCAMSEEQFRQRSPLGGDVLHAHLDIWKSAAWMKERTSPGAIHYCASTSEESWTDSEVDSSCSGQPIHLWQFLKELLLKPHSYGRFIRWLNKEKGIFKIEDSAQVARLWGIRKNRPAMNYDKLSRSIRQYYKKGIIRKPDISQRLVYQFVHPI
Method in brief: as §1

[5] = target: T5, ETV7 (Homo sapiens, UniProt Q9Y603 1-341)
T5 sequence: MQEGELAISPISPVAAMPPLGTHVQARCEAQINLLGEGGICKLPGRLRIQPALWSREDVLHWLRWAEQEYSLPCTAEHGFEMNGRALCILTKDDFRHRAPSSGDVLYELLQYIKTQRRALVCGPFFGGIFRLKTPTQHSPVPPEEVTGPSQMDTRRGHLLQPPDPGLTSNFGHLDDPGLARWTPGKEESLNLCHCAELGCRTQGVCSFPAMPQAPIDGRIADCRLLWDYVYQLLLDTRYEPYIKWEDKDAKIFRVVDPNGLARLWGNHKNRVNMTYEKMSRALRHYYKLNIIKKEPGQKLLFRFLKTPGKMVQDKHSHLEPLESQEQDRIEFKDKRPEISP
Method in brief: as §1

[6] = target: T6, ELF5 (Homo sapiens, UniProt Q9UKW6-2 1-255)
T6 sequence: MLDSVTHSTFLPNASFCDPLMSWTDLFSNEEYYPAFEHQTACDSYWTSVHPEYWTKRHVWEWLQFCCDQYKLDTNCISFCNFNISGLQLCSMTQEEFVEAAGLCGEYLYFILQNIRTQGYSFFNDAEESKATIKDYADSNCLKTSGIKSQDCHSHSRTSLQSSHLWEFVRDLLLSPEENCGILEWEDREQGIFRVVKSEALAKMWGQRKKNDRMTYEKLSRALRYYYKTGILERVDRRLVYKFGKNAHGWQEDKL
Method in brief: as §1

[7] = target: T7, ETV3 (Homo sapiens, UniProt P41162-2 1-143)
T7 sequence: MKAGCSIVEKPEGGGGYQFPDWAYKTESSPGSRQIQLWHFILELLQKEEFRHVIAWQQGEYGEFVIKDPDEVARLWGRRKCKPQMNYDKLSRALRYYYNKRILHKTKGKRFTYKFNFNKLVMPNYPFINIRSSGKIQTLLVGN
Method in brief: as §1

[8] = target: ETV6 (Homo sapiens, UniProt P41212 1-452)
Method in brief: as §1

Chain of ETV6 (P41212 whole entry): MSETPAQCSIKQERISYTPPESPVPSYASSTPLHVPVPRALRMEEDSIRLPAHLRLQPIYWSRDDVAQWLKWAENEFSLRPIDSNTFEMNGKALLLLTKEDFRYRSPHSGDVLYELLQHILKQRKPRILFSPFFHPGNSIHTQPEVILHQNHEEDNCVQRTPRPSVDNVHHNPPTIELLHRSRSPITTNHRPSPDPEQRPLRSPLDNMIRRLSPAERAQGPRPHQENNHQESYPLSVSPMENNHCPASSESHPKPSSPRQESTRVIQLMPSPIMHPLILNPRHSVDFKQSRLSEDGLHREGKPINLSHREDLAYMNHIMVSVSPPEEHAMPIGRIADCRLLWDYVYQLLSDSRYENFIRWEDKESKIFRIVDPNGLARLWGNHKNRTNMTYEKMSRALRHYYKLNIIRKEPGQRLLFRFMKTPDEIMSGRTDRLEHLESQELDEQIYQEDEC

Sequence | binding signal [1] | binding signal [2] | binding signal [3] | binding signal [4] | binding signal [5] | binding signal [6] | binding signal [7] | binding signal [8]
GACTCT | 1.58 fold enrichment (6-mer frequency, TF over GST control) | 1.32 fold enrichment (6-mer frequency, TF over GST control) | 1.36 fold enrichment (6-mer frequency, TF over GST control) | 1.21 fold enrichment (6-mer frequency, TF over GST control) | 1.23 fold enrichment (6-mer frequency, TF over GST control) | 1.22 fold enrichment (6-mer frequency, TF over GST control) | 1.22 fold enrichment (6-mer frequency, TF over GST control) | 1.16 fold enrichment (6-mer frequency, TF over GST control)
TATCAC | 1.19 fold enrichment (6-mer frequency, TF over GST control) | 1.23 fold enrichment (6-mer frequency, TF over GST control) | 1.2 fold enrichment (6-mer frequency, TF over GST control) | 1.25 fold enrichment (6-mer frequency, TF over GST control) | 1.14 fold enrichment (6-mer frequency, TF over GST control) | 1.14 fold enrichment (6-mer frequency, TF over GST control) | 1.19 fold enrichment (6-mer frequency, TF over GST control) | 1.25 fold enrichment (6-mer frequency, TF over GST control)
GCCTAA | 1.22 fold enrichment (6-mer frequency, TF over GST control) | 1.22 fold enrichment (6-mer frequency, TF over GST control) | 1.31 fold enrichment (6-mer frequency, TF over GST control) | 1.11 fold enrichment (6-mer frequency, TF over GST control) | 1.19 fold enrichment (6-mer frequency, TF over GST control) | 1.18 fold enrichment (6-mer frequency, TF over GST control) | 1.21 fold enrichment (6-mer frequency, TF over GST control) | 1.13 fold enrichment (6-mer frequency, TF over GST control)
TTCGTA | 1.39 fold enrichment (6-mer frequency, TF over GST control) | 1.35 fold enrichment (6-mer frequency, TF over GST control) | 1.36 fold enrichment (6-mer frequency, TF over GST control) | 1.21 fold enrichment (6-mer frequency, TF over GST control) | 1.4 fold enrichment (6-mer frequency, TF over GST control) | 1.3 fold enrichment (6-mer frequency, TF over GST control) | 1.44 fold enrichment (6-mer frequency, TF over GST control) | 1.3 fold enrichment (6-mer frequency, TF over GST control)
ATCTTA | 1.1 fold enrichment (6-mer frequency, TF over GST control) | 1.1 fold enrichment (6-mer frequency, TF over GST control) | 1.12 fold enrichment (6-mer frequency, TF over GST control) | 1.12 fold enrichment (6-mer frequency, TF over GST control) | 1.18 fold enrichment (6-mer frequency, TF over GST control) | 1.11 fold enrichment (6-mer frequency, TF over GST control) | 1.04 fold enrichment (6-mer frequency, TF over GST control) | 1.14 fold enrichment (6-mer frequency, TF over GST control)
CCACTA | 1.11 fold enrichment (6-mer frequency, TF over GST control) | 1.13 fold enrichment (6-mer frequency, TF over GST control) | 1.14 fold enrichment (6-mer frequency, TF over GST control) | 1.09 fold enrichment (6-mer frequency, TF over GST control) | 1.04 fold enrichment (6-mer frequency, TF over GST control) | 1.06 fold enrichment (6-mer frequency, TF over GST control) | 1.03 fold enrichment (6-mer frequency, TF over GST control) | 1.07 fold enrichment (6-mer frequency, TF over GST control)
TGTTGC | 1.46 fold enrichment (6-mer frequency, TF over GST control) | 1.37 fold enrichment (6-mer frequency, TF over GST control) | 1.3 fold enrichment (6-mer frequency, TF over GST control) | 1.33 fold enrichment (6-mer frequency, TF over GST control) | 1.27 fold enrichment (6-mer frequency, TF over GST control) | 1.3 fold enrichment (6-mer frequency, TF over GST control) | 1.56 fold enrichment (6-mer frequency, TF over GST control) | 1.33 fold enrichment (6-mer frequency, TF over GST control)
TCCTTC | 1.95 fold enrichment (6-mer frequency, TF over GST control) | 1.9 fold enrichment (6-mer frequency, TF over GST control) | 2.09 fold enrichment (6-mer frequency, TF over GST control) | 2.21 fold enrichment (6-mer frequency, TF over GST control) | 1.92 fold enrichment (6-mer frequency, TF over GST control) | 3.06 fold enrichment (6-mer frequency, TF over GST control) | 2.21 fold enrichment (6-mer frequency, TF over GST control) | 2.31 fold enrichment (6-mer frequency, TF over GST control)
AATAGT | 1.21 fold enrichment (6-mer frequency, TF over GST control) | 1.25 fold enrichment (6-mer frequency, TF over GST control) | 1.13 fold enrichment (6-mer frequency, TF over GST control) | 1.06 fold enrichment (6-mer frequency, TF over GST control) | 1.18 fold enrichment (6-mer frequency, TF over GST control) | 1.18 fold enrichment (6-mer frequency, TF over GST control) | 1.3 fold enrichment (6-mer frequency, TF over GST control) | 1.34 fold enrichment (6-mer frequency, TF over GST control)
TAGATG | 1.54 fold enrichment (6-mer frequency, TF over GST control) | 1.36 fold enrichment (6-mer frequency, TF over GST control) | 1.3 fold enrichment (6-mer frequency, TF over GST control) | 1.35 fold enrichment (6-mer frequency, TF over GST control) | 1.33 fold enrichment (6-mer frequency, TF over GST control) | 1.27 fold enrichment (6-mer frequency, TF over GST control) | 1.22 fold enrichment (6-mer frequency, TF over GST control) | 1.24 fold enrichment (6-mer frequency, TF over GST control)
GATCTC | 1.22 fold enrichment (6-mer frequency, TF over GST control) | 1.25 fold enrichment (6-mer frequency, TF over GST control) | 1.31 fold enrichment (6-mer frequency, TF over GST control) | 1.42 fold enrichment (6-mer frequency, TF over GST control) | 1.29 fold enrichment (6-mer frequency, TF over GST control) | 1.21 fold enrichment (6-mer frequency, TF over GST control) | 1.29 fold enrichment (6-mer frequency, TF over GST control) | 1.15 fold enrichment (6-mer frequency, TF over GST control)
CTCTGG | 1.36 fold enrichment (6-mer frequency, TF over GST control) | 1.45 fold enrichment (6-mer frequency, TF over GST control) | 1.19 fold enrichment (6-mer frequency, TF over GST control) | 1.19 fold enrichment (6-mer frequency, TF over GST control) | 1.33 fold enrichment (6-mer frequency, TF over GST control) | 1.21 fold enrichment (6-mer frequency, TF over GST control) | 1.31 fold enrichment (6-mer frequency, TF over GST control) | 1.39 fold enrichment (6-mer frequency, TF over GST control)
TTGACA | 1.46 fold enrichment (6-mer frequency, TF over GST control) | 1.37 fold enrichment (6-mer frequency, TF over GST control) | 1.4 fold enrichment (6-mer frequency, TF over GST control) | 1.3 fold enrichment (6-mer frequency, TF over GST control) | 1.44 fold enrichment (6-mer frequency, TF over GST control) | 1.29 fold enrichment (6-mer frequency, TF over GST control) | 1.26 fold enrichment (6-mer frequency, TF over GST control) | 1.32 fold enrichment (6-mer frequency, TF over GST control)
TTTACA | 1.28 fold enrichment (6-mer frequency, TF over GST control) | 1.23 fold enrichment (6-mer frequency, TF over GST control) | 1.25 fold enrichment (6-mer frequency, TF over GST control) | 1.15 fold enrichment (6-mer frequency, TF over GST control) | 1.22 fold enrichment (6-mer frequency, TF over GST control) | 1.22 fold enrichment (6-mer frequency, TF over GST control) | 1.22 fold enrichment (6-mer frequency, TF over GST control) | 1.17 fold enrichment (6-mer frequency, TF over GST control)
CTGTCT | 1.37 fold enrichment (6-mer frequency, TF over GST control) | 1.37 fold enrichment (6-mer frequency, TF over GST control) | 1.4 fold enrichment (6-mer frequency, TF over GST control) | 1.44 fold enrichment (6-mer frequency, TF over GST control) | 1.53 fold enrichment (6-mer frequency, TF over GST control) | 1.28 fold enrichment (6-mer frequency, TF over GST control) | 1.45 fold enrichment (6-mer frequency, TF over GST control) | 1.32 fold enrichment (6-mer frequency, TF over GST control)
